PubChem BioAssay AID1159580 (chemical genetic matrix, 2015)
Values joined by “and” are separate entries in the source; they are usually repeats but may differ in a detail not shown here. Identical values can stand only once. About 2,000 (36%) of roughly 5,500 compounds were called active. Not shown: some 18% with an inconclusive outcome. Rule as the data show it: active = normalized growth mostly below about 0.91 (no sharp cut-off); inconclusive = no clear call, values can overlap the other calls; inactive = mostly above about 0.92. This is one part of the list.

Assay: chemical genetic growth profiling, strain panel (AID 1159580);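 also: tested at 20 µM; growth read once vehicle control cultures reached saturation at 30 °C; 1 = growth at the plate median or of vehicle wells; lower values mean less growth of the strain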
Conditions: S. cerevisiae deletion strains, growth OD

Measured: normalized growth

N#C/C(=C\c1cccc(O)c1)C(=O)O
inactive: locus YAL013W, strain DEP1, active compounds read low 0.996 | locus YAL021C, strain ccr4, active compounds read low 0.978 | locus YAL026C, strain drs2, active compounds read low 0.985 | locus YAL030W, strain snc1, active compounds read low 0.977 | locus YBL061C, strain skt5, active compounds read low 0.976 | locus YBR009C, strain hhf1, active compounds read low 1.03 | locus YBR021W, strain FUR4, active compounds read low 1.02 | locus YBR023C, strain chs3, active compounds read low 0.979 | locus YBR171W, strain sec66, active compounds read low 0.995 | locus YBR229C, strain ROT2, active compounds read low 0.961 | locus YBR231C, strain swc5, active compounds read low 1.01 | locus YBR279W, strain paf1, active compounds read low 0.987 | locus YCL016C, strain dcc1, active compounds read low 0.966 | locus YCL029C, strain bik1, active compounds read low 0.997 | locus YCL061C, strain MRC1, active compounds read low 0.985 | locus YCL069W, strain vba3, active compounds read low 1 | locus YCR088W, strain abp1, active compounds read low 0.989 | locus YDL005C, strain med2, active compounds read low 0.999 | locus YDL035C, strain GPR1, active compounds read low 0.994 | locus YDL040C, strain nat1, active compounds read low 0.99 | locus YDL074C, strain BRE1, active compounds read low 0.981 | locus YDL101C, strain DUN1, active compounds read low 0.974 | locus YDL134C, strain PPH21, active compounds read low 0.992 | locus YDL185W, strain tfp1, active compounds read low 0.98 | locus YDL192W, strain arf1, active compounds read low 0.994 | locus YDR001C, strain nth1, active compounds read low 0.988 | locus YDR069C, strain doa4, active compounds read low 0.985 | locus YDR101C, strain arx1, active compounds read low 1.01 | locus YDR137W, strain rgp1, active compounds read low 0.977 | locus YDR150W, strain NUM1, active compounds read low 0.974 | locus YDR159W, strain sac3, active compounds read low 0.987 | locus YDR162C, strain NBP2, active compounds read low 0.921 | locus YDR195W, strain ref2 1 | locus YDR297W, strain sur2, active compounds read low 0.984 | locus YDR318W, strain mcm21, active compounds read low 1.03 | locus YDR334W, strain swr1, active compounds read low 0.981 | locus YDR335W, strain msn5, active compounds read low 0.982 | locus YDR388W, active compounds read low 0.999 | locus YDR392W, strain spt3, active compounds read low 0.933 | locus YDR502C, strain sam2, active compounds read low 0.997 | locus YEL003W, strain gim4, active compounds read low 0.997 | locus YEL037C, strain rad23, active compounds read low 0.997 | locus YEL061C, strain CIN8 (second series), active compounds read low 0.989 | locus YEL061C, strain CIN8, active compounds read low 0.985 | locus YER015W, strain faa2, active compounds read low 0.975 | locus YER016W, strain bim1, active compounds read low 0.949 | locus YER110C, active compounds read low 0.942 | locus YER111C, strain swi4, active compounds read low 0.971 | locus YER155C, strain BEM2 (second series), active compounds read low 1.04 | locus YER155C, strain BEM2, active compounds read low 0.986 | locus YER167W, strain BCK2, active compounds read low 1.05 | locus YFR010W, strain ubp6, active compounds read low 1.01 | locus YGL078C, strain dbp3, active compounds read low 0.976 | locus YGL086W, strain mad1, active compounds read low 1.03 | locus YGL167C, strain pmr1, active compounds read low 0.99 | locus YGL173C, strain kem1, active compounds read low 1.01 | locus YGL227W, strain vid30, active compounds read low 0.985 | locus YGL240W, strain doc1, active compounds read low 0.986 | locus YGL248W, strain PDE1, active compounds read low 0.984 | locus YGL253W, strain hxk2, active compounds read low 0.975 | locus YGR078C, strain PAC10, active compounds read low 0.996 | locus YGR135W, strain pre9, active compounds read low 0.993 | locus YGR229C, strain SMI1, active compounds read low 1.02 | locus YGR252W, strain gcn5, active compounds read low 1.07 | locus YHR013C, strain ard1, active compounds read low 0.962 | locus YHR027C, strain rpn1, active compounds read low 0.984 | locus YHR030C, strain SLT2, active compounds read low 0.999 and 0.994 | locus YHR079C, strain IRE1 (second series), active compounds read low 1 | locus YHR079C, strain IRE1, active compounds read low 0.969 | locus YHR094C, strain hxt1, active compounds read low 0.993 | locus YHR129C, strain ARP1, active compounds read low 1 | locus YHR142W, strain chs7, active compounds read low 0.971 | locus YHR200W, strain rpn10, active compounds read low 1 | locus YIL066C, strain RNR3, active compounds read low 0.989 | locus YIL073C, strain SPO22, active compounds read low 1.1 | locus YIL125W, strain kgd1, active compounds read low 0.989 | locus YIR030C, strain dcg1, active compounds read low 0.991 | locus YJL092W, strain hpr5, active compounds read low 0.987 | locus YJL095W, strain BCK1 (second series), active compounds read low 0.984 | locus YJL095W, strain BCK1, active compounds read low 1.01 and 0.978 | locus YJL115W, strain asf1, active compounds read low 0.97 | locus YJL129C, strain trk1, active compounds read low 0.925 | locus YJL134W, strain LCB3, active compounds read low 0.987 | locus YJL154C, strain vps35, active compounds read low 0.985 | locus YJL164C, strain tpk1, active compounds read low 0.987 | locus YJL166W, strain qcr8, active compounds read low 1 | locus YJL168C, strain set2, active compounds read low 0.995 | locus YJL187C, strain SWE1 (second series), active compounds read low 0.966 | locus YJL187C, strain SWE1, active compounds read low 0.997 | locus YJR043C, strain POL32, active compounds read low 1.04 | locus YJR066W, strain TOR1, active compounds read low 0.98
